# PubChem BioAssay (EPA / NIEHS)
# Results filed as inconclusive are left out. Calls of active or inactive are those of the source. Rule for the calls, unless noted: active = hit-call score of the fitted dose curve at least 0.9, where 1 is the maximum; inconclusive = response in the unintended direction; inactive = score below 0.9.
# What was measured:
# [1] = biological target: human Peroxisome Proliferator-activated Receptor alpha (PPARa), PPARA (gene 5465) (UniProt Q07869); assay: ATG_PPARa_TRANS: Attagene TRANS-FACTORIAL HepG2 Assay for human Peroxisome Proliferator-activated Receptor alpha (PPARa) (AID 2283001);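 for AC50: potency for gain of reporter signal over DMSO so agonist or activator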
# Chain of human Peroxisome Proliferator-activated Receptor alpha (PPARa), PPARA (gene 5465) (Q07869 whole entry, looked up, the tested form may be a part): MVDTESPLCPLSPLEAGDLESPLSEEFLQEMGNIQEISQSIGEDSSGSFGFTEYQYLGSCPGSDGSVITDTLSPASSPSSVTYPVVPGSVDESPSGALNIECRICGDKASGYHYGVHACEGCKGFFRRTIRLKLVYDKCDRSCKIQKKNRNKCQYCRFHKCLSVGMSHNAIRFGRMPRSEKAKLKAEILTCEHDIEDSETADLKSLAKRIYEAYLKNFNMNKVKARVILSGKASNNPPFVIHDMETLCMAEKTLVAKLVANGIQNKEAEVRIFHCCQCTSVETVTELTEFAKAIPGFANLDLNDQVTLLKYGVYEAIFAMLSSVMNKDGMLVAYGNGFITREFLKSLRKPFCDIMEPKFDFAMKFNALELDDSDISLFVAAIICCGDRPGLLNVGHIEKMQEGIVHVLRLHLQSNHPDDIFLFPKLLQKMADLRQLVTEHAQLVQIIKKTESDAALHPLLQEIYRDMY
# Outline: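 Measures transcriptional activity of an exogenous chimeric PPARa-Gal4 protein in transiently transfected HepG2 cells after 24 h dosing. Reporter mRNA quantified via RT-PCR and capillary electrophoresis; DMSO served as negative control.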
# [2] = biological target: human Peroxisome Proliferator-activated Receptor delta (PPARd), PPARD (gene 5467) (UniProt Q03181); assay: ATG_PPARd_TRANS: Attagene TRANS-FACTORIAL HepG2 Assay for human Peroxisome Proliferator-activated Receptor delta (PPARd) (AID 2283002)
# Chain of human Peroxisome Proliferator-activated Receptor delta (PPARd), PPARD (gene 5467) (Q03181 whole entry, looked up, the tested form may be a part): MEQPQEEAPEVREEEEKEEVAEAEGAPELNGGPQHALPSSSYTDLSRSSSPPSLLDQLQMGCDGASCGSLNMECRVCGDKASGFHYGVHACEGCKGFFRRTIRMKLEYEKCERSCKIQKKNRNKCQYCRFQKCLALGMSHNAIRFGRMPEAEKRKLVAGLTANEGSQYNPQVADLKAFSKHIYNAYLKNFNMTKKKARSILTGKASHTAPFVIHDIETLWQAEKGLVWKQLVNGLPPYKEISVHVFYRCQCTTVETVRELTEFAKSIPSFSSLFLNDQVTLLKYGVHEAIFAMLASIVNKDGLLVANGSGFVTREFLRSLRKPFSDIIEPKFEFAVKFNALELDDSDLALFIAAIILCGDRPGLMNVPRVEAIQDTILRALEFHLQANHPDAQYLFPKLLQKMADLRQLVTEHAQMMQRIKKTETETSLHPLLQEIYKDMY
# Outline: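 HepG2 cells transiently transfected with GAL4-UAS multiplexed reporter units driven by exogenous chimeric NR-GAL4 proteins; 24 h compound exposure. Reporter mRNA measured by RT-PCR, 6-FAM primer extension, HpaI digestion and capillary electrophoresis; gain of signal fitted relative to DMSO.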
# [3] = read-out: Intercellular Adhesion Molecule 1 (ICAM1), ICAM1 (gene 3383); assay: BSK_3C_ICAM1: BioMAP Diversity Plus: 3C Assay for Intercellular Adhesion Molecule 1 (ICAM1) Biomarker Activity (AID 2283003; active = hit-call score of the fitted dose curve at least 0.9, where 1 is the maximum; inactive = score below 0.9); conditions: primary human endothelial cells (HUVEC); actives raise or lower the signal
# Outline: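 Primary human umbilical vein endothelial cells in the BioMAP 3C system were exposed to chemicals for 24 h, then ICAM-1 was quantified by ELISA. Activity was fitted bidirectionally against the DMSO negative control baseline.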
# [4] = BSK_3C_Proliferation: Cell Proliferation Assessment in the BioMAP Diversity Plus: 3C Assay (AID 2283006; active = hit-call score of the fitted dose curve at least 0.9, where 1 is the maximum; inactive = score below 0.9;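 for AC50: potency may reflect either rise or fall in cell number versus DMSO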); conditions: primary human endothelial cells (HUVEC)
# Outline: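 Human umbilical vein endothelial cells were grown sub-confluent and exposed to chemical for 48 h, then fixed with 10% TCA and stained with 0.1% sulforhodamine B; absorbance at 560 nm gave relative cell number, fitted bidirectionally against DMSO baseline.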
# [5] = biological target: Peroxisome proliferator-activated receptor gamma (Homo sapiens) (UniProt P37231); assay: ATG_PPARg_TRANS: Attagene TRANS-FACTORIAL HepG2 Assay for human Peroxisome Proliferator-activated Receptor-gamma (PPARg) (AID 2283007)
# Chain of Peroxisome proliferator-activated receptor gamma (Homo sapiens) (P37231 whole entry, looked up, the tested form may be a part): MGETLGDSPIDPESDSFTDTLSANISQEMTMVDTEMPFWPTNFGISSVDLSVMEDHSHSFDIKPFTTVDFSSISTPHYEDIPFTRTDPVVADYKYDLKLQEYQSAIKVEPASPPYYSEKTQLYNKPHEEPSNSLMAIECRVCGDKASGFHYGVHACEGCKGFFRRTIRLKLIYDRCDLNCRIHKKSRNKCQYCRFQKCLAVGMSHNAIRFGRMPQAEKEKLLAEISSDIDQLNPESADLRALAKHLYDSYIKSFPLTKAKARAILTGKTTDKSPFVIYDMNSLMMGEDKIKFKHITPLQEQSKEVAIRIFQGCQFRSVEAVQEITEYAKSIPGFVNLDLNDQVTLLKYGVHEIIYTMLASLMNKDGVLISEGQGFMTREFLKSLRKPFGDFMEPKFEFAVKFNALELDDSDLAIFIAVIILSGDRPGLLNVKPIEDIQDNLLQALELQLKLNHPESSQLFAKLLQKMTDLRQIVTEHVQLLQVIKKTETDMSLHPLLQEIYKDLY
# Outline: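 HepG2 cells transiently transfected with multiplexed GAL4-UAS reporter units and exogenous chimeric NR-Gal4 proteins; reporter mRNA quantified after 24 h compound exposure by RT-PCR, fluorescent labelling, HpaI digestion and capillary electrophoresis; gain-of-signal fitted versus DMSO baseline.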
# [6] = biological target: Nuclear receptor subfamily 1 group I member 2 (Homo sapiens) (UniProt O75469); assay: ATG_PXR_TRANS: Attagene TRANS-FACTORIAL HepG2 Assay for human Pregnane X Receptor (PXR) (AID 2283008)
# Chain of Nuclear receptor subfamily 1 group I member 2 (Homo sapiens) (O75469 whole entry, looked up, the tested form may be a part): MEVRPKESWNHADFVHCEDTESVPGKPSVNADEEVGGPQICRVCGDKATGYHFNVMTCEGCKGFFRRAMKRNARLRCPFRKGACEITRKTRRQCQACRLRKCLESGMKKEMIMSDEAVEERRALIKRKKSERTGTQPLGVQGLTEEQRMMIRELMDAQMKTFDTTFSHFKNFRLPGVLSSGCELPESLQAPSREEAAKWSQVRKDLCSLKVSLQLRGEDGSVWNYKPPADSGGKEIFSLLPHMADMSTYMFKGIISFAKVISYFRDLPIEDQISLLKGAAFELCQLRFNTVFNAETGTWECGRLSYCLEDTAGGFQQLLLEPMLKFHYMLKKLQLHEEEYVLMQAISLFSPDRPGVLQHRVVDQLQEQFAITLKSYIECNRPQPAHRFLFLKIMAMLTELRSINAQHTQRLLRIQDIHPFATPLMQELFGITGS
# Outline: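 HepG2 cells transiently transfected with multiple reporter units, here a PXR-GAL4 chimera driving a GAL4-UAS reporter; 24 h compound exposure. Reporter mRNA measured by RT-PCR, FAM labelling and capillary electrophoresis; gain of signal fitted against DMSO baseline.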
# [7] = biological target: human Retinoid X Receptor beta (RXRb), RXRB (gene 6257) (UniProt P28702); assay: ATG_RXRb_TRANS: Attagene TRANS-FACTORIAL HepG2 Assay for human Retinoid X Receptor beta (RXRb) (AID 2283013)
# Chain of human Retinoid X Receptor beta (RXRb), RXRB (gene 6257) (P28702 whole entry, looked up, the tested form may be a part): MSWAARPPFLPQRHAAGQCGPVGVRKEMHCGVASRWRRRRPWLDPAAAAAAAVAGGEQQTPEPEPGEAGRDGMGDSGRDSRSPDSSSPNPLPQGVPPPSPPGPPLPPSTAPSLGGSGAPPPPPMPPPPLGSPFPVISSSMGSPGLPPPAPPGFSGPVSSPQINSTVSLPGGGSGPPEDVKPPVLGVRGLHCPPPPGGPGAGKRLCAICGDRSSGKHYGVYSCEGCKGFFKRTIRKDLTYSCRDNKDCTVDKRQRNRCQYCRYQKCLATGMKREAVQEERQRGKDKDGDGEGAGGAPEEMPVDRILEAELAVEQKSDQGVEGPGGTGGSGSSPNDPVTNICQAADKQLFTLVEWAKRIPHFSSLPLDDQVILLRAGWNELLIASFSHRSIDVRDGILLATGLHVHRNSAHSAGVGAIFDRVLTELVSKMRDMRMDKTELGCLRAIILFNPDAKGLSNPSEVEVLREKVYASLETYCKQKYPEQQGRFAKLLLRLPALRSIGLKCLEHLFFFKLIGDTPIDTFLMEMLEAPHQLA
# Outline: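 HepG2 cells transiently transfected with multiplexed reporter units driven by GAL4-UAS and exogenous chimeric NR-Gal4 proteins; treated 24 h. Reporter mRNA measured by RT-PCR, 6-FAM labelling and capillary electrophoresis; gain-of-signal fitted versus DMSO baseline.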
# [8] = read-out: Interleukin-1 alpha (IL1a), IL1A (gene 3552); assay: BSK_BE3C_IL1a: BioMAP Diversity Plus: BE3C Assay for Interleukin-1 alpha (IL1a) Biomarker Activity (AID 2283016; active = hit-call score of the fitted dose curve at least 0.9, where 1 is the maximum; inactive = score below 0.9); conditions: primary human bronchial epithelial cells; actives raise or lower the signal
# Outline: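 Human primary bronchial epithelial cells (BE3C system) were dosed with compound and IL-1a measured by ELISA 24 h later. Activity was fitted bidirectionally against DMSO baseline; cytotoxicity was tracked in parallel cultures by SRB total-protein staining.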
# [9] = read-out: Monocyte Chemoattractant Protein-1 (MCP1), CCL2 (gene 6347); assay: BSK_3C_MCP1: BioMAP Diversity Plus: 3C Assay for Monocyte Chemoattractant Protein-1 (MCP1) Biomarker Activity (AID 2283017; active = hit-call score of the fitted dose curve at least 0.9, where 1 is the maximum; inactive = score below 0.9); conditions: primary human endothelial cells (HUVEC); actives raise or lower the signal
# Outline: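 Primary human umbilical vein endothelial cells (3C system) were exposed to test chemical for 24 h, after which MCP-1 was quantified by ELISA. Activity was fitted bidirectionally against DMSO as negative control and baseline.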
# [10] = read-out: Monocyte Chemoattractant Protein-1 (MCP1), CCL2 (gene 6347); assay: BSK_4H_MCP1: BioMAP Diversity Plus: 4H Assay for Monocyte Chemoattractant Protein-1 (MCP1) Biomarker Activity (AID 2283018; active = hit-call score of the fitted dose curve at least 0.9, where 1 is the maximum; inactive = score below 0.9); conditions: primary human endothelial cells (HUVEC); actives raise or lower the signal
# Outline: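 Human umbilical vein endothelial cells (4H system) dosed with chemical; MCP-1 measured by ELISA 24 h after dosing. Bidirectional curve fitting against DMSO negative control as baseline; parallel SRB total-protein staining tracks overt cytotoxicity.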
# [11] = read-out: Human Leukocyte Antigen - DR isotype (HLADR), HLA-DRA (gene 3122); assay: BSK_3C_HLADR: BioMAP Diversity Plus: 3C Assay for Human Leukocyte Antigen - DR isotype (HLADR) Biomarker Activity (AID 2283019; active = hit-call score of the fitted dose curve at least 0.9, where 1 is the maximum; inactive = score below 0.9;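 for outcome: ELISA of cell-surface HLA-DR on HUVEC 24 h after dosing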); conditions: primary human endothelial cells (HUVEC); actives raise or lower the signal
# Outline: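 Primary human umbilical vein endothelial cells (3C system) were dosed with compound and cell-surface HLA-DR was quantified by ELISA at 24 h. Activity was fitted bidirectionally against DMSO as negative control and baseline.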
# [12] = read-out: Interleukin-8 (IL8), CXCL8 (gene 3576); assay: BSK_3C_IL8: BioMAP Diversity Plus: 3C Assay for Interleukin-8 (IL8) Biomarker Activity (AID 2283020; active = hit-call score of the fitted dose curve at least 0.9, where 1 is the maximum; inactive = score below 0.9); conditions: primary human endothelial cells (HUVEC); actives raise or lower the signal
# Outline: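 Primary human umbilical vein endothelial cells (3C system) were exposed to test chemical for 24 h, then IL-8 was quantified by ELISA. Responses were fitted bidirectionally against DMSO vehicle as baseline.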
# [13] = read-out: Monokine induced gamma interferon (MIG), CXCL9 (gene 4283); assay: BSK_3C_MIG: BioMAP Diversity Plus: 3C Assay for Monokine induced gamma interferon (MIG) Biomarker Activity (AID 2283021; active = hit-call score of the fitted dose curve at least 0.9, where 1 is the maximum; inactive = score below 0.9;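 for AC50: MIG protein level measured by immunoassay in the treated endothelial cultures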); conditions: primary human endothelial cells (HUVEC); actives raise or lower the signal
# Outline: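 Primary human umbilical vein endothelial cells in the 3C system were exposed to chemical for 24 h, after which MIG was quantified by ELISA. Activity was fitted bidirectionally against DMSO as negative control and baseline.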
# [14] = biological target: human RAR-related Orphan Receptor beta (RORb), RORB (gene 6096) (UniProt Q92753); assay: ATG_RORb_TRANS: Attagene TRANS-FACTORIAL HepG2 Assay for human RAR-related Orphan Receptor beta (RORb) (AID 2283010)
# Chain of human RAR-related Orphan Receptor beta (RORb), RORB (gene 6096) (Q92753 whole entry, looked up, the tested form may be a part): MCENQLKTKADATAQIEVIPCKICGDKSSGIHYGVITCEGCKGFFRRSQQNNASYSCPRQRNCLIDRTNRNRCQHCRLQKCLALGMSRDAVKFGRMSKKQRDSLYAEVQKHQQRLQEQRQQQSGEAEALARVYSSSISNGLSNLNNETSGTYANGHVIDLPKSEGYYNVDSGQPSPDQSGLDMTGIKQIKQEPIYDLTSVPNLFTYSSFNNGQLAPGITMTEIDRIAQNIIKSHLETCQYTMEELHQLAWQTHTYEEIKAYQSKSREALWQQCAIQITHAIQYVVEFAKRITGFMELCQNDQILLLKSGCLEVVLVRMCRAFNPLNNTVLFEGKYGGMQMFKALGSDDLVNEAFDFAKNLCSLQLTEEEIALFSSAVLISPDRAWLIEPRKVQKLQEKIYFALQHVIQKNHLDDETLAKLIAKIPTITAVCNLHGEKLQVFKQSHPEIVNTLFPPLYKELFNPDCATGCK
# Outline: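 HepG2 cells were transiently transfected with multiplexed GAL4-UAS reporter units expressing chimeric nuclear receptor–GAL4 proteins, then dosed for 24 h. Reporter mRNA was quantified by RT-PCR with fluorescent labelling and capillary electrophoresis; gain of signal was fitted relative to DMSO.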
# [15] = biological target: human RAR-related Orphan Receptor gamma (RORg), RORC (gene 6097) (UniProt P51449); assay: ATG_RORg_TRANS: Attagene TRANS-FACTORIAL HepG2 Assay for human RAR-related Orphan Receptor gamma (RORg) (AID 2283011)
# Chain of human RAR-related Orphan Receptor gamma (RORg), RORC (gene 6097) (P51449 whole entry, looked up, the tested form may be a part): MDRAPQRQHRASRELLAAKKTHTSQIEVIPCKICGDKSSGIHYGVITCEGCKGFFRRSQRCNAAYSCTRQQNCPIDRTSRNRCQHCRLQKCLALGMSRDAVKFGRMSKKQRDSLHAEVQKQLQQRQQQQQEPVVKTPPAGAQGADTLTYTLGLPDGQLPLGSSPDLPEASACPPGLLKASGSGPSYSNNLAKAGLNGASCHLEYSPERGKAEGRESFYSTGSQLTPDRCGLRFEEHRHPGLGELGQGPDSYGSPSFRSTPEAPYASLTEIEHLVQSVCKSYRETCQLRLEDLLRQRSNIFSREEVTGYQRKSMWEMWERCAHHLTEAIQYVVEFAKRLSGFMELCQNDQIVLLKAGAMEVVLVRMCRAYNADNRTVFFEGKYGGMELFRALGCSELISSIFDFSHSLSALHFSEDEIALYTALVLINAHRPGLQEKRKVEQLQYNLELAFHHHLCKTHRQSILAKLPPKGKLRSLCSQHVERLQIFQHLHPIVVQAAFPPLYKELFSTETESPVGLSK
# Outline: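 Readout: reporter transcript induction (RT-PCR, fluorescent primer extension, capillary electrophoresis) after 24 h compound exposure of transiently transfected HepG2 cells carrying a RORg-Gal4 chimera and GAL4-UAS reporters; DMSO served as baseline, with increasing signal fitted.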
# [16] = biological target: Retinoic acid receptor RXR-alpha (Homo sapiens) (UniProt P19793); assay: ATG_RXRa_TRANS: Attagene TRANS-FACTORIAL HepG2 Assay for human Retinoid X Receptor alpha (RXRa) (AID 2283012)
# Chain of Retinoic acid receptor RXR-alpha (Homo sapiens) (P19793 whole entry, looked up, the tested form may be a part): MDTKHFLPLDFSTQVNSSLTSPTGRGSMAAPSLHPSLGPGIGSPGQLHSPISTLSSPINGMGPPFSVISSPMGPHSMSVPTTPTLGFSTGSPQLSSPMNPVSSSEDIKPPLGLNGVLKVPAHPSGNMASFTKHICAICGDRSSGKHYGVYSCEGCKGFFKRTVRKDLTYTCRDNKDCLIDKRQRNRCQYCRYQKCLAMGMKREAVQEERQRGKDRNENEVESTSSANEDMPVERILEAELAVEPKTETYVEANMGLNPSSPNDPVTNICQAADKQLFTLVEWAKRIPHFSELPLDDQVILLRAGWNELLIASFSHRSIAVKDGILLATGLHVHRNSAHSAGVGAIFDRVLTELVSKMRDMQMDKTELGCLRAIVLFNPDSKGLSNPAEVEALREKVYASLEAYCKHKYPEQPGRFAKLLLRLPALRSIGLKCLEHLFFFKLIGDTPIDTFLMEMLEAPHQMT
# Outline: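 HepG2 cells transiently transfected with multiplexed GAL4-UAS reporter units and chimeric NR-GAL4 fusions, dosed 24 h. Reporter mRNA measured by RT-PCR, FAM labelling, HpaI digestion and capillary electrophoresis; gain-of-signal fitted relative to DMSO baseline.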
# [17] = biological target: human Thyroid Receptor alpha (THRa1), THRA (gene 7067) (UniProt P10827); assay: ATG_THRa1_TRANS: Attagene TRANS-FACTORIAL HepG2 Assay for human Thyroid Receptor alpha (THRa1) (AID 2283014)
# Chain of human Thyroid Receptor alpha (THRa1), THRA (gene 7067) (P10827 whole entry, looked up, the tested form may be a part): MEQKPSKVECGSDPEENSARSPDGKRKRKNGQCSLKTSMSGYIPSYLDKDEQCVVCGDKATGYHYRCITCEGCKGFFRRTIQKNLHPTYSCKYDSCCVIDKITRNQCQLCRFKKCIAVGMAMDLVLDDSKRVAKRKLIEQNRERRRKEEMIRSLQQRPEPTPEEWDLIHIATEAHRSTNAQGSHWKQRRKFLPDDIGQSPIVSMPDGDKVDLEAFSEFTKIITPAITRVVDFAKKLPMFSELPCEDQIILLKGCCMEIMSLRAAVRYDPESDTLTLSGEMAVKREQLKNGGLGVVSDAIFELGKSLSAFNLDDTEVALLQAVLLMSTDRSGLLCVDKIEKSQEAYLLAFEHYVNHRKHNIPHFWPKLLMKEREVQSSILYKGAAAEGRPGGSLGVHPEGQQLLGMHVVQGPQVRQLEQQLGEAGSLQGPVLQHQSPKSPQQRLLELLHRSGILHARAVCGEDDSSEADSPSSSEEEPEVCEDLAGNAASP
# Outline: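 HepG2 cells transiently transfected with multiplexed GAL4-UAS reporter units for exogenous chimeric THRa1-Gal4; reporter mRNA measured 24 h after dosing by RT-PCR, 6-FAM labelling, HpaI digestion and capillary electrophoresis. Gain-of-signal fitted versus DMSO baseline.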
structure (smiles),measurement,setting,value
CC1CCC(C(C)CS)CC1S (stereo not drawn),AC50,[1],53.7 µM (active)
same,outcome,[2],inactive
same,AC50,[3],27.4 µM (active)
same,AC50,[4],25.7 µM (active)
same,AC50,[5],41 µM (active)
same,AC50,[6],2.84 µM (active)
same,AC50,[7],59.9 µM (active)
same,AC50,[8],20 µM (active)
same,AC50,[9],20 µM (active)
same,AC50,[10],20 µM (active)
same,AC50,[11],35.1 µM (active)
same,outcome,[12],inactive
same,AC50,[13],36.9 µM (active)
CC(C)=CCO,outcome,[1],inactive
same,outcome,[2],inactive
same,outcome,[5],inactive
same,outcome,[6],inactive
same,outcome,[14],inactive
same,outcome,[15],inactive
same,outcome,[16],inactive
same,outcome,[17],inactive
O=C(O)c1cccc([N+](=O)[O-])c1,outcome,[1],inactive
same,outcome,[2],inactive
same,outcome,[5],inactive
same,outcome,[6],inactive
same,outcome,[14],inactive
same,outcome,[15],inactive
same,outcome,[16],inactive
same,outcome,[17],inactive
Cc1ccccc1C=O,outcome,[1],inactive
same,outcome,[2],inactive
same,outcome,[5],inactive
same,AC50,[6],20.9 µM (active)
same,outcome,[14],inactive
same,outcome,[16],inactive
same,outcome,[7],inactive
same,outcome,[17],inactive
C[C@H]1C[C@@H]2[C@H]([C@@H](O)C[C@@]3(C)[C@H]2CC[C@]3(O)C(=O)CO)[C@@]2(C)C=CC(=O)C=C12,outcome,[1],inactive
same,outcome,[2],inactive
same,outcome,[3],inactive
same,outcome,[4],inactive
same,outcome,[6],inactive
same,outcome,[16],inactive
same,outcome,[7],inactive
same,outcome,[17],inactive
same,outcome,[8],inactive
same,outcome,[9],inactive
same,outcome,[10],inactive
same,outcome,[11],inactive
same,outcome,[12],inactive
same,outcome,[13],inactive
NNc1nc(-c2ccc(N)cc2)cs1,outcome,[1],inactive
same,outcome,[2],inactive
same,outcome,[5],inactive
same,outcome,[6],inactive
same,outcome,[14],inactive
same,outcome,[16],inactive
same,outcome,[7],inactive
